The text below walks through data of ChEMBL document CHEMBL2218924, “A broad activity screen in support of a chemogenomic map for kinase signalling research and drug discovery” (Biochem J, 2013).

The target of assay [1] is T1, Ephrin type-A receptor 3 (Homo sapiens) (UniProt P29320).
T1 sequence (whole entry): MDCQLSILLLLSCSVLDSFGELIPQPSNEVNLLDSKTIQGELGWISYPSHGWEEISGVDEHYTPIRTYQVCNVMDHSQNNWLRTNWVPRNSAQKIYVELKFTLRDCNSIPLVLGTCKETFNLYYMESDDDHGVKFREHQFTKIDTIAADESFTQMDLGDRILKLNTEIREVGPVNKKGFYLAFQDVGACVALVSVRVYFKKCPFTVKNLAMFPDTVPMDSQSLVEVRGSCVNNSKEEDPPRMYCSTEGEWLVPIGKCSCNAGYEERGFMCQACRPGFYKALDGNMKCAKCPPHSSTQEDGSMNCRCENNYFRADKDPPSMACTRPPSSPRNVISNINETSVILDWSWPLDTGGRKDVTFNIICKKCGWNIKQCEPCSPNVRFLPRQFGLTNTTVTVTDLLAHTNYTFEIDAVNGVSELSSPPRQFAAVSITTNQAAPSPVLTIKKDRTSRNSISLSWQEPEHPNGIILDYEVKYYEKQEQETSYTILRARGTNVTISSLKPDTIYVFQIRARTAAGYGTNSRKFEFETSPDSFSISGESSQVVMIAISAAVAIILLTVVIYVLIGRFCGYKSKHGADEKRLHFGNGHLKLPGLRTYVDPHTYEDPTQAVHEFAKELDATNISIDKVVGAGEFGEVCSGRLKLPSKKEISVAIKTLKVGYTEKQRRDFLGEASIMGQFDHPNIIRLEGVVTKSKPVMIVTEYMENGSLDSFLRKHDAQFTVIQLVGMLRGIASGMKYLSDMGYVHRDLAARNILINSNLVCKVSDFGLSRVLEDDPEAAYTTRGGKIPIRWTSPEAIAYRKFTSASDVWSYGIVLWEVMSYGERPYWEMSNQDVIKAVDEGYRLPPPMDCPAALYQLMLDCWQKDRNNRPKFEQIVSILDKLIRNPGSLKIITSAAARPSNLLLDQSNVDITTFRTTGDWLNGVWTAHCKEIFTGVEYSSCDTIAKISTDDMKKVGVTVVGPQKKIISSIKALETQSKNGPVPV
Particulars: at 10 µM.

The target of assay [2] is Ephrin type-A receptor 4 (Homo sapiens) (UniProt P54764). Conditions: at 1 µM.
Chain of Ephrin type-A receptor 4 (Homo sapiens) (P54764 whole entry): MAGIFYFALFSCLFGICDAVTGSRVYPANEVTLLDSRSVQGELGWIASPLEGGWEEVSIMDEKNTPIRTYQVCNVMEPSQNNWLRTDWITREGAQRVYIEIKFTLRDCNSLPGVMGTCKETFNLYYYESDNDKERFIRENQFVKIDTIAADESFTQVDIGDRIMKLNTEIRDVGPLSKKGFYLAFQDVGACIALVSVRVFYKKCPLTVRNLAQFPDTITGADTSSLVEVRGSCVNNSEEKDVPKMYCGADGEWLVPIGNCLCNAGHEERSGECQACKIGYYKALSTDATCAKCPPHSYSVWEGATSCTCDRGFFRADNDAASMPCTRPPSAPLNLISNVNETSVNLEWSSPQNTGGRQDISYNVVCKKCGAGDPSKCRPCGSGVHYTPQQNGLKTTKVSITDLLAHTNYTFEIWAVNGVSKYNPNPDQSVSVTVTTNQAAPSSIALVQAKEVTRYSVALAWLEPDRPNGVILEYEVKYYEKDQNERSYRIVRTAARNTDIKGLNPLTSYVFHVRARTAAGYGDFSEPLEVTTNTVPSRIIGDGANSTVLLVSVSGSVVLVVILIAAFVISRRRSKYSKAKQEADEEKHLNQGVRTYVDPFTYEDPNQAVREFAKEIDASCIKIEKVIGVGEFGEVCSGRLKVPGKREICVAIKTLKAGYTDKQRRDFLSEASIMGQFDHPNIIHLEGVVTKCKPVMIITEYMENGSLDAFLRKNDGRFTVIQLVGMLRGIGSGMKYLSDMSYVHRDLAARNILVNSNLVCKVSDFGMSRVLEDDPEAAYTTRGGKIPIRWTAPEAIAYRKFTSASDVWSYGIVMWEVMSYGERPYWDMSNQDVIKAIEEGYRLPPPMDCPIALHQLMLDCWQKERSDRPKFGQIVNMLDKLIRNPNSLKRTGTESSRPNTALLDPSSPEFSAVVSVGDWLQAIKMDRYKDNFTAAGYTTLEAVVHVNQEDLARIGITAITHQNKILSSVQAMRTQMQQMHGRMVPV
Assay [3] shares this target. Particulars: at 10 µM.
In assay [4] the target is Ephrin type-A receptor 5 (Homo sapiens) (UniProt P54756). Particulars: at 1 µM.
Chain of Ephrin type-A receptor 5 (Homo sapiens) (P54756 whole entry): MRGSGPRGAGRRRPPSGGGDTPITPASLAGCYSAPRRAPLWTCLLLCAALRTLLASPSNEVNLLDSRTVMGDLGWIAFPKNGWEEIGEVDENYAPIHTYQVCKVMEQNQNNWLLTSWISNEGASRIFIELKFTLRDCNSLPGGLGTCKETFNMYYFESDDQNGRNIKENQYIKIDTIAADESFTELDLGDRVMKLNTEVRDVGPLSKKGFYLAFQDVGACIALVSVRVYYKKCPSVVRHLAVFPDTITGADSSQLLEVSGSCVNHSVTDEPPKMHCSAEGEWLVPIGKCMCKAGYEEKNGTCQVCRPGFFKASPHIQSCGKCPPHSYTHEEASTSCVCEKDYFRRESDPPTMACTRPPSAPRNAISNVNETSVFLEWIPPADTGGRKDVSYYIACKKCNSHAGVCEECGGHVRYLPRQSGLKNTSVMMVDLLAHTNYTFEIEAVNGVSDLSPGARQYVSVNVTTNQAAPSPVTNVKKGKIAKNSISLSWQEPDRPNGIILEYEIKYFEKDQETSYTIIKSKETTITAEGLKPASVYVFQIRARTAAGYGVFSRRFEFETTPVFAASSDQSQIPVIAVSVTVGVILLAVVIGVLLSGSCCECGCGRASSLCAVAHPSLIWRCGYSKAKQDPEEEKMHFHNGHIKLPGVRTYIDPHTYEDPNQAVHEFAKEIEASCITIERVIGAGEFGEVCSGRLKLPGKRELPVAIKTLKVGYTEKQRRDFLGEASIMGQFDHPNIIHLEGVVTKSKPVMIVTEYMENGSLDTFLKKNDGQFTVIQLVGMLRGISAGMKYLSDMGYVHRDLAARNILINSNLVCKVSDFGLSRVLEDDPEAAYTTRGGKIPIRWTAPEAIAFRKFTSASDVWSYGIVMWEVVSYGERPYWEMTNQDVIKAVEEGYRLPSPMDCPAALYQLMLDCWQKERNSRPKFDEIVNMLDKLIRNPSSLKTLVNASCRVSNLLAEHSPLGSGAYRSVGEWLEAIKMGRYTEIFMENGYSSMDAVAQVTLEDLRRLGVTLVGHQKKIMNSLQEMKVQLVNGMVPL
For assay [5] the target is unchanged. Particulars: at 10 µM.
Assay [6] has as its target Ephrin type-A receptor 7 (Homo sapiens) (UniProt Q15375). Conditions: at 1 µM.
For assay [7] the target is unchanged. Particulars: at 10 µM.
Assay [8] concerns the target T2, Ephrin type-A receptor 8 (Homo sapiens) (UniProt P29322).
T2 sequence (whole entry): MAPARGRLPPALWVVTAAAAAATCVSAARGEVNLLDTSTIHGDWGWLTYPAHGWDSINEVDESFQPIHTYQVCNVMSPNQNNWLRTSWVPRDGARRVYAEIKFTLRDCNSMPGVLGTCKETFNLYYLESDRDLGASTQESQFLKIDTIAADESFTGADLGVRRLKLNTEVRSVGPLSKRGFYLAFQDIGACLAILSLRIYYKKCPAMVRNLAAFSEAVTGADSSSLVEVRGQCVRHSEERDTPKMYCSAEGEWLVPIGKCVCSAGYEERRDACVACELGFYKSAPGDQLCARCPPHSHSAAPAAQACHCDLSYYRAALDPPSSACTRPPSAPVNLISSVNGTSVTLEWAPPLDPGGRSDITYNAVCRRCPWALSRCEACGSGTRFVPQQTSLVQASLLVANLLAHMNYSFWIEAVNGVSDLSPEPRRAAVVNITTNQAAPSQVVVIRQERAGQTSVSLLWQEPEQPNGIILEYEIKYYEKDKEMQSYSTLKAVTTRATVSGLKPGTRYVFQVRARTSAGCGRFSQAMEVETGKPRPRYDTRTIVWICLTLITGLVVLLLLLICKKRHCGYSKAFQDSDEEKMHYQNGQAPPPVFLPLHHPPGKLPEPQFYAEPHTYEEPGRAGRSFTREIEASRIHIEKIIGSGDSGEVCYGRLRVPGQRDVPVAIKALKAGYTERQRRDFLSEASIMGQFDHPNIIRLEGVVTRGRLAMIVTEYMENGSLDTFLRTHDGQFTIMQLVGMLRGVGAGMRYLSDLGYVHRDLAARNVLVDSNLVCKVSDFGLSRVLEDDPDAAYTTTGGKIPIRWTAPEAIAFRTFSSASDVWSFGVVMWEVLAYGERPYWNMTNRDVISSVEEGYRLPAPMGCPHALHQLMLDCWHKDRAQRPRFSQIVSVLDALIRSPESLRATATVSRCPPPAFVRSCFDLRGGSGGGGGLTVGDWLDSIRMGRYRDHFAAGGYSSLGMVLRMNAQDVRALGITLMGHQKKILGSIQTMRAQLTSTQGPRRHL
Particulars: at 1 µM.

In assay [9] the target is T2, Ephrin type-A receptor 8 (Homo sapiens). Particulars: at 10 µM.
The target of assay [10] is T3, Ephrin type-B receptor 1 (Homo sapiens) (UniProt P54762).
T3 sequence (whole entry): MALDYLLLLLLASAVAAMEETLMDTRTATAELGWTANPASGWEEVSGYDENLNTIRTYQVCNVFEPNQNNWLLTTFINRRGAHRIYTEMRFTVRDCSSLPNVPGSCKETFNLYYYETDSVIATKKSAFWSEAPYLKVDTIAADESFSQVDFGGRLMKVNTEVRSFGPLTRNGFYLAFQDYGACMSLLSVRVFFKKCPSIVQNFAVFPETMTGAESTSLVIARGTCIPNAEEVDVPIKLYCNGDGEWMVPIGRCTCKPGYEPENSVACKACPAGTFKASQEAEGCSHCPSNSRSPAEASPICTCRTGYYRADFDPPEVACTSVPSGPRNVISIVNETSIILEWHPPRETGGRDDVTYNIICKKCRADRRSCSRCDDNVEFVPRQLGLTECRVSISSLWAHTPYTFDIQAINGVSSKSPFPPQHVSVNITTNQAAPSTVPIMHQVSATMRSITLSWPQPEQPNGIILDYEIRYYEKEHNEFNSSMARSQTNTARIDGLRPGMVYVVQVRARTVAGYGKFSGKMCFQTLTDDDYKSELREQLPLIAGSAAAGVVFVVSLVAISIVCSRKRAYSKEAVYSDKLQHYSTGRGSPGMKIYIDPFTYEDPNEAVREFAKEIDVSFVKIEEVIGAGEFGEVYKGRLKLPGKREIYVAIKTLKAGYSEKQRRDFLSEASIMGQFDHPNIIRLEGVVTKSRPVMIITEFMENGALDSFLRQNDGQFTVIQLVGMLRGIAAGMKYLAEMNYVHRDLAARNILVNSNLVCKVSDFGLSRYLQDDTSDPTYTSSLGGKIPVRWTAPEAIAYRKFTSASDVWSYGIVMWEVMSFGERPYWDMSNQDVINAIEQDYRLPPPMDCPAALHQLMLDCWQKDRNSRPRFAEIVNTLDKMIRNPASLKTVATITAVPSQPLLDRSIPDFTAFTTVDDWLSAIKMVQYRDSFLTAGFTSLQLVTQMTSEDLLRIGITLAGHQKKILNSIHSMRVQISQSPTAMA
Particulars: at 1 µM.

Chain of Ephrin type-A receptor 7 (Homo sapiens) (Q15375 28-998 limits assumed): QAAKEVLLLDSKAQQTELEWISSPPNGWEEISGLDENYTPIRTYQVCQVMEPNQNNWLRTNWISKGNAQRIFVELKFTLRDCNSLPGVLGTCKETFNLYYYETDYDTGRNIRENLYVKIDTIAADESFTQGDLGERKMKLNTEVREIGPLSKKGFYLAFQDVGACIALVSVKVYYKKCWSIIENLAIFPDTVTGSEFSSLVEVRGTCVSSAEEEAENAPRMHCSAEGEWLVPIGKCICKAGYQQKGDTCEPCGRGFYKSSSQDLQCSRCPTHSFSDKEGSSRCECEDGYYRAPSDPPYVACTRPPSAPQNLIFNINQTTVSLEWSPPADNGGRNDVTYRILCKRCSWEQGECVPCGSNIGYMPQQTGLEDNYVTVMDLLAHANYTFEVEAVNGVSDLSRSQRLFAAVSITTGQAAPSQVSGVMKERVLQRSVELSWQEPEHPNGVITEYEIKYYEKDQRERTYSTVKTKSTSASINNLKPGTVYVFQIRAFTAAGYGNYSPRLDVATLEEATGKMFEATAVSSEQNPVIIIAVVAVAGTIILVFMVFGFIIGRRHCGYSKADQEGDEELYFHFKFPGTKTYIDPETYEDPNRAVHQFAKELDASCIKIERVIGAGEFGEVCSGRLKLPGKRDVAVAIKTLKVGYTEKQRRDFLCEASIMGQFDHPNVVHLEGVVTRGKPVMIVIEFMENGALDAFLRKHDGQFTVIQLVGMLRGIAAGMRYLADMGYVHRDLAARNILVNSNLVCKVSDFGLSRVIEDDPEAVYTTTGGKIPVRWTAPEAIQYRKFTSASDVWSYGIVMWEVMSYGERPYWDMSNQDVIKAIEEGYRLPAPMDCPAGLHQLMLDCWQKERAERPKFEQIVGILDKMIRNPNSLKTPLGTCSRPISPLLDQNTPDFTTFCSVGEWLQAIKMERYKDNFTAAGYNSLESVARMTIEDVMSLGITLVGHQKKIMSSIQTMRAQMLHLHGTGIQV

In the case of `Nc1n[nH]c2nnc(-c3c(-c4ccccc4)nn4ccccc34)cc12`, the residual activity in [1] was found to be 93%; in assay [2], 104%; in assay [3] it was 100%; in [4] it was 91%; in [5], 94%; in assay [6], 91%. In addition, the residual activity in assay [7] was 83%; in assay [8] it was 91%; in [9], 80%; in assay [10], 98%.

In general, residual activity refers to the signal under treatment as a percentage of the control signal.
